Sfp PPTase inh: inhibitors of Bacillus subtilis Sfp phosphopantetheinyl transferase; 310,000 tested, 3.5% active; AID 1490; Potency, µM, for the others: largest response in the series, negative = inhibition, usual class: inhibitors; Q9F4F7; Biochemical Sfp PPTase activity, qHTS;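 further: the enzyme is Sfp with the accession as filed and its product quenches rhodamine fluorescence; 0% = enzyme reaction without inhibitor and -100% = no enzyme wells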
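Fluorescence-quenching assay: 15 nM Sfp-PPTase preincubated 15 min at room temperature with compound, then 5 uM rhodamine-CoA and 12.5 uM BHQ-2-labelled YbbR peptide added. Fluorescence (ex 525/em 598 nm) read at start and after 30 min; difference gives rate.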
PLK1 PBD block: PLK1 (human) polo-box domain binding inhibition; Plk1 PBD binding of FITC phosphopeptide, fluorescence polarization; 360,000 tested, 2.8% active; P53350; Potency, µM, for the others: max response, negative = inhibition, most hits filed as inhibitors; AID 720504; further: series mostly up to about 57 µM; on the % scale 0 is the no-effect control and ±100 the full control effect; nearly all actives have a fitted effect of over 65% in size
BAZ2B block: BAZ2B (human) inhibition; AlphaScreen BAZ2B-H3K14Ac peptide displacement; Potency, µM (highest dose often 114 µM), for inactives: at the top dose activity change, negative = inhibition, usual class: inhibitors; 360,000 tested, 4.4% active; further: on the % scale 0 is the no-effect control and ±100 the full control effect; nearly all actives have a fitted effect of over 60% in size
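Compounds, titrated to a top concentration of 110 uM, were incubated 30 min at room temperature with preformed BAZ2B/acetyl-K14 H3 peptide complex (50 nM each). Proximity signal was measured by AlphaScreen after 20 min with beads.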
JMJD2A Tudor: inhibitors of human JMJD2A Tudor domain | O75164 | AlphaScreen JMJD2A-Tudor / H3K4me3 peptide binding | Potency, µM (doses to about 114 µM), for inactives: at the top dose activity change, negative = inhibition, hits mostly inhibitors | 390,000 tested, 4.4% active; further: on the % scale 0 is the no-effect control and ±100 the full control effect; nearly all actives have a fitted effect of over 50% in size
G9a block: blocks human histone lysine methyltransferase G9a; Q96KQ7; G9a H3K9 monomethylation, AlphaScreen, 2 h; Potency, µM (titrated, usually from 102 µM), for the others: top-dose activity, negative = inhibition, actives largely listed as inhibitors; 350,000 tested, 8.8% active; further: on the % scale 0 is the no-effect control and ±100 the full control effect; nearly all actives have a fitted effect of over 75% in size
Target sequence (Q96KQ7 913-1193 limits assumed): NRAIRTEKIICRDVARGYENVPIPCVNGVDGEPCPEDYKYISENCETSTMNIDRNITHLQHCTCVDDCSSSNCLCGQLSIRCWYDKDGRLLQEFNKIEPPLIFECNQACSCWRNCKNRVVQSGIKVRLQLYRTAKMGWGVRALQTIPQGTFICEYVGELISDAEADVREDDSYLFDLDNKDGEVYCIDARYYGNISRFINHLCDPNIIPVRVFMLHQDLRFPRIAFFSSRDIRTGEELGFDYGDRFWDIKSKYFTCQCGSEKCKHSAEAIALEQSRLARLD
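Chemiluminescent proximity detection of H3K9 monomethylation, read after 10 min bead incubation in the dark. Reaction: 20 nM G9a, 500 nM biotin-H3K9 peptide, 20 uM SAM cofactor, 2 h, room temperature, following 15 min enzyme-compound preincubation.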
HP1b chromo inh: blocks HP1-beta chromodomain binding to methylated histone tails. P83916. AlphaScreen HP1-beta / biotin-H3K9me3 peptide binding. Potency, µM (doses to about 114 µM), for inactives: at the top dose activity change, negative = inhibition, hits mostly inhibitors. AID 540317. 390,000 tested, 0.56% active; further: nearly all actives have a fitted effect of over 70% in size
Target sequence (P83916 whole entry, looked up): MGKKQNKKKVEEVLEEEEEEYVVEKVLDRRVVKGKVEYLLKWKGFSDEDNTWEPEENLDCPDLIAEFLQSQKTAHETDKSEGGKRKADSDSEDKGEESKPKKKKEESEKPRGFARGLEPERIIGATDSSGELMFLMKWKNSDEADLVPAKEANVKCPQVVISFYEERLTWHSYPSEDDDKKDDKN
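Compound inhibition of the preformed complex between 50 nM HP1-beta and 50 nM biotinylated H3K9me3 peptide was read by AlphaScreen. Buffer was PBS pH 7.4 with 0.01% Tween-20. Incubations ran 30 min at room temperature, with 10 ug/mL donor/acceptor beads.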
Active calls of the source: *; ? = inconclusive; . = no result shown; ! = not active in a repeat; [ ] = remark or other dose. Hits are enriched below; roughly 12% of the tested compounds scored in any of these assays. The call rests on the fitted dose curve; in most records, active means well fitted curve in the direction sought with a large enough effect; inconclusive means small, poorly fitted or top-dose-only effect, or another doubt; inactive means no such curve, though single readings can be large; an effect the other way counts as inactive or inconclusive. Potency means the concentration at half of the fitted maximal effect.

SMILES | Sfp PPTase inh | PLK1 PBD block | BAZ2B block | JMJD2A Tudor | G9a block | HP1b chromo inh
CCc1ccc(-n2nc(CO)c(C(=O)NCCCc3ccccc3)n2)cc1 | . | . | 1.3% | -6.9% | -7.8%[59 µM] | 25.2%
Cc1csc(=O)n1CCC(=O)OCC(=O)NCc1ccc(F)cc1 | . | -2.0% | -5.3% | -8.2% | -1.4% | 5.4%
CCOC(=O)NC1C=CS(=O)(=O)C1 (stereo not given) | 11.1% | -4.5% | -3.1% | -9.1% | 50.1µM* | 21.2%
Cn1c(C(=O)N2CCOCC2)cnc1Sc1ncc(C(F)(F)F)cc1Cl | -7.5% | -4.8% | ? | -3.6% | 2.9% | 21.5%
C=CCN1C(=O)/C(=C\c2cccc(OC(=O)c3ccco3)c2)SC1=S | 27.2% | 1.5% | -24.9% | -27.9% | 79.4µM* | -9.8%
Cc1cccc(NC(=O)c2ccc3nccnc3c2)c1C | 5.1% | ? | 8.1% | -7.1% | 11.4% | -5.4%
Fc1ccc(NCc2ccccc2-c2nnc(-c3ccccc3Cl)o2)cc1Cl | . | . | 3.0% | 6.8% | 8.8%[59 µM] | 47.2%
O=C(O)COc1ccccc1/C=C1\SC(=S)N(NC(=O)c2ccccc2O)C1=O | . | -24.2% | 14.1µM* | 3.16µM* | 36.9%[2.33 µM] | -1.9%
O=C(CNC(=O)c1ccco1)OCC(=O)c1ccc([N+](=O)[O-])cc1 | ? | ? | 2.9% | -31.9% | 25.1µM* | 9.0%
CCOC(=O)C1=NNC(C(=O)c2ccc(C)cc2)C1c1ccc(C)cc1 (stereo not given) | ? | ? | -2.5% | -18.8%[57.1 µM] | 79.4µM* | -11.9%
CCn1cc(SCC(=O)NCC2CCCO2)c2ccccc21 (stereo not given) | -2.1% | 7.52µM* | 4.4% | -7.5% | ? | 50.9%
N#C/C(=C(/N)Sc1ccc(N)cc1)c1ccccc1C(F)(F)F | -16.4% | . | . | . | . | .
O=C(Cn1c(=S)[nH]c2ccccc21)c1ccccc1 | -17.8% | -23.2% | -1.4% | ? | 3.55µM* | 41.8%
CN(Cc1cccnc1)C(=O)CC1C(=O)NCCN1Cc1ccc(-c2ccccc2)cc1 (stereo not given) | -9.0% | -13.6% | . | -24.5% | 50.1µM* | 23.1%
CCOc1ccccc1NC(=O)C(=O)NCCC1=CCCCC1 | 23.4% | 26.7µM* | -2.2% | ? | -3.9% | -2.7%
Cc1ccc(NCC(O)C(O)C(O)CO)c(N=Nc2ccccc2)c1C (stereo not given) | 2.4% | 1.9% | 11.2µM* | ? | -44.8%[12.7 µM] | ?
Cc1ccc(NC(=O)c2c(NC(=O)c3ccc(F)cc3)sc3c2CCCC3)cc1C | . | . | -6.7% | -31.0% | ? | -11.8%
O=C(CN1C(=O)NC2(CCCC2)C1=O)OCCOc1ccc(Cl)cc1Cl | . | -1.3% | 8.6% | -18.6% | -15.0% | 6.0%
CCN1CCN(c2ccc(S(=O)(=O)N3CCCCC3)cc2NC(=O)c2ccc(C)c(C)c2)CC1 | . | -6.7% | . | ? | . | 1.9%
CCn1c(C)c(C)c2cc(C(=O)N3CCc4ccccc4C3)ccc21 | -17.8% | -9.7% | 22.4µM* | 39.8µM* | 44.7µM* | ?
Cc1c(C(c2ccc(N(C)C)cc2)c2c(C)n(C)n(-c3ccccc3)c2=O)c(=O)n(-c2ccccc2)n1C | -14.2% | -18.8% | ? | -27.5% | 50.1µM* | ?
CN(C)S(=O)(=O)c1cc(NC(=O)CN2CCN(c3ccccc3F)CC2)ccc1Cl | 10.5% | -2.2% | -27.4% | -7.9% | 8.1%[59 µM] | 15.4%
CN(C)C(=O)c1cccc(-c2cnc3cccnn23)c1 | . | 4.8% | . | . | . | .
CC(C[N+](C)(C)C)OC(=O)C1(c2ccccc2)CCCC1 (stereo not given) | 4.8% | 3.3% | -31.8% | -6.6% | -39.1%[12.7 µM] | 4.7%
CCOc1ccc2nc(C)cc(Nc3ccccc3OCC)c2c1 | . | . | 19.2% | -21.6% | 5.5%[59 µM] | 85.0%
COCCNC(=S)N=Nc1c(O)[nH]c2c(C)cc(C)cc12 | -27.1% | -3.1% | -10.4% | -4.1% | -3.5% | 17.5%
CCOc1ccccc1-c1ccc(C(=O)NCc2ccccc2)o1 | 2.9% | -5.3% | ? | ? | 50.1µM* | -6.4%
Brc1ccc([C@H]2CN3CCSC3=N2)cc1 | . | 2.2% | . | 6.31µM* | ? | ?
CN(C1CCCCC1)S(=O)(=O)c1cccc(C#N)c1 | 2.1% | 23.8µM* | -3.3% | -19.7% | -43.7% | -20.3%

Assay outcomes (PubChem)
